Reference: PubChem BioAssay AID1445 (SRMLSC, 2008)
About 910 (0.41%) of roughly 220,000 compounds were called active. The list comes from a sample in which actives are over-represented; it also holds similar structures and randomly drawn compounds. Entries with a potency or affinity are not part of this list. Values without a mark were called inactive.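 How the source made its calls: active means primary inhibition above the hit cutoff, then over 50% inhibition at one or more dose response concentrations (cut at about 23% in these data, passing the limit was not always enough); inconclusive means conflicting primary data, or primary hits not chosen for dose response; inactive means low primary inhibition, or under 50% at every dose.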

Biological target: Aminopeptidase N (Plasmodium falciparum (isolate 3D7)) (UniProt O96935)
Assay: malaria alanyl aminopeptidase activity blockers – biochemical, fluorogenic H-Leu-NHMec substrate, 1536-well (AID 1445);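 further: plate controls were DMSO full reaction for no effect and no enzyme background for full effect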
Settings: recombinant M1AAP, H-Leu-NHMec fluorogenic kinetic assay; at 30 µM, stronger effect = higher value unless noted

Chain of Aminopeptidase N (Plasmodium falciparum (isolate 3D7)) (O96935 whole entry, looked up): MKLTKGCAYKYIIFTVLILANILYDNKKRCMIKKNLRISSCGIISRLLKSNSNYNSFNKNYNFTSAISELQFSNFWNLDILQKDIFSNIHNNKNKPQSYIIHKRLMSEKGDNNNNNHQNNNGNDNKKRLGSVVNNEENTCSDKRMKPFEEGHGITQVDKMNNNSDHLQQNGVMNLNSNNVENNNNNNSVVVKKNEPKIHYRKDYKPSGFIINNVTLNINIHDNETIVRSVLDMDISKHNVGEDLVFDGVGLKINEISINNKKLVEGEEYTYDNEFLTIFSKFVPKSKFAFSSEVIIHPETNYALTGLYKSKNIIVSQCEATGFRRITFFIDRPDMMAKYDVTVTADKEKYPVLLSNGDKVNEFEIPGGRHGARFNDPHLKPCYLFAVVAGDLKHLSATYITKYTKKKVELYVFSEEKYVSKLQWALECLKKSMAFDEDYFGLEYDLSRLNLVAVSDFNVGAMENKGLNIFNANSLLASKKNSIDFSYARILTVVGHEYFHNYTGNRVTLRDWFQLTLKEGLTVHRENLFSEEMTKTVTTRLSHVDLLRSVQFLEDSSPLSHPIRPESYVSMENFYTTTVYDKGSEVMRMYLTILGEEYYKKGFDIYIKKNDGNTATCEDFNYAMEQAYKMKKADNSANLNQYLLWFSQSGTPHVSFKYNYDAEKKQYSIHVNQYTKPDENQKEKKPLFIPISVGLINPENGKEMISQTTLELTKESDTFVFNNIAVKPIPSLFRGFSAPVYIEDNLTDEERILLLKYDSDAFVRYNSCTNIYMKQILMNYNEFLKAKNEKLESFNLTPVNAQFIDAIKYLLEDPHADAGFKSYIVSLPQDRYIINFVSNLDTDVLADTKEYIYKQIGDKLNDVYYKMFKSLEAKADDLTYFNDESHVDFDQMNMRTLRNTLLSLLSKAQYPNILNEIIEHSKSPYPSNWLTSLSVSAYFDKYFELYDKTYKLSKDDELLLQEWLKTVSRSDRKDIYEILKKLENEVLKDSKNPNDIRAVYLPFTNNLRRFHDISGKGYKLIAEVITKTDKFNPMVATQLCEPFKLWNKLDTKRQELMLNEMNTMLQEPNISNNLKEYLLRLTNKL

Compound | inhibition
COc1cc(/C=C(/C#N)c2ccc(F)cc2)ccc1OCc1ccc(C(=O)O)o1 | 27.4% (active)
CC(C)C(C)NC(=O)CSc1nc2scc(-c3ccco3)c2c(=O)n1-c1ccccc1 (stereo unspecified) | 4.78%
O=C(COc1ncnc2ccccc12)N1CCN(S(=O)(=O)c2ccc(Cl)cc2)CC1 | -2.49%
c1ccc(Nc2nc(N3CCCCC3)nc(N3CCCCC3)n2)cc1 | 2.1%
Cc1cccc(C)c1-n1c(C)cc(/C=N/NC(=O)CSc2ncccn2)c1C | 4.32%
COc1cc(NC(=O)Cc2cccs2)ccc1-n1cnnn1 | 4.02%
CN(Cc1cnccn1)Cc1c(C(=O)N2CCc3ccccc3C2)nc2ccc(Cl)cn12 | 1.48%
Cc1nnc(SCC(=O)Nc2cccc(C(F)(F)F)c2)[nH]c1=O | 3.06%
O=C(CSc1nnc(-c2ccccc2)n1C1CCCCC1)Nc1ccc(S(=O)(=O)Nc2ccccn2)cc1 | 1.56%
COc1ccccc1NS(=O)(=O)c1ccc(O)c(C(=O)OCC(=O)Nc2ccccc2F)c1 | -2.66%
COc1ccc(N2CCN(Cc3cc(=O)oc4cc(-c5ccccc5)c(O)cc34)CC2)cc1 | -0.12%
Cc1ccccc1C(=O)OCc1nnc(-c2ccc(Cl)cc2)o1 | 1.13%
CNCc1ccccc1Sc1ccc(OC)cc1 | -3.58%
CCOC(=O)c1c(C)[nH]c(C(=O)Nc2ccc(C)c(Cl)c2)c1C | -6.14%
CCOc1ccccc1N(CC(=O)NCCOC)C(=O)CCC(=O)Nc1ccccn1 | -5.17%
CN1CCN(c2ccc(NC(=O)c3ccccc3Br)cc2)CC1 | 3.56%

Compound | inhibition
Cc1ccsc1C1NC(=O)c2c(sc3c2CCCC3)N1 (stereo unspecified) | -10.2%
COc1ccc(N=C2NC(=O)/C(=C/c3ccco3)S2)cc1 | 7.45%
Cc1nn(CCS(=O)(=O)c2ccc(Cl)cc2)c(C)c1Br | 0.55%
Nc1nnc(CSc2ccc(Cl)cc2)s1 | -0.69%
COC(=O)C(=C/C(C)=C/c1cccs1)C(=O)OC | 13.8%
COc1cccc(C2c3[nH]c4ccccc4c3CCN2Cc2cccn2-c2ncccn2)c1 (stereo unspecified) | 1.34%
CCOCCCNc1nc2c(C)cccn2c(=O)c1/C=C1\SC(=S)N(CC(C)C)C1=O | -0.56%
Cc1nc2cc(F)ccc2n1C1CCN(C(=O)c2c(F)cccc2F)CC1 | 5.28%
O=C(COC(=O)c1cccc(C(=O)OCC(=O)NCc2ccc(F)cc2)n1)NCc1ccc(F)cc1 | 5.21%
COC(=O)Nc1ccc(=O)n(Cc2c(Cl)cccc2Cl)c1 | 4.71%
O=C(O)Cc1sc(-c2cccnc2)nc1-c1ccc(Br)cc1 | 9.14%
O=C(NC(=S)NC1C2CC3CC(C2)CC1C3)C12CC3CC(CC(C3)C1)C2 (stereo unspecified) | 5.47%
O=C(NCc1ccco1)C1CCN(S(=O)(=O)c2cccc3cccnc23)CC1 | 0.35%
CC1CCc2cccc3c2N1c1cc(C#N)c(C#N)cc1O3 (stereo unspecified) | -3.31%
O=C(CSc1nnc(-c2ccccn2)n1Cc1ccccc1)N1CCOCC1 | 2.23%
